The values below come from PubChem BioAssay (EPA / NIEHS).

Results filed as inconclusive are left out. Activity calls are given as the source filed them. The calls were made as follows: active = hit-call score of the fitted dose curve at least 0.9, where 1 is the maximum; inconclusive = response in the unintended direction; inactive = score below 0.9.

human Vitamin D Receptor (VDR), VDR (gene 7421), sequence (P11473 whole entry, looked up, the tested form may be a part): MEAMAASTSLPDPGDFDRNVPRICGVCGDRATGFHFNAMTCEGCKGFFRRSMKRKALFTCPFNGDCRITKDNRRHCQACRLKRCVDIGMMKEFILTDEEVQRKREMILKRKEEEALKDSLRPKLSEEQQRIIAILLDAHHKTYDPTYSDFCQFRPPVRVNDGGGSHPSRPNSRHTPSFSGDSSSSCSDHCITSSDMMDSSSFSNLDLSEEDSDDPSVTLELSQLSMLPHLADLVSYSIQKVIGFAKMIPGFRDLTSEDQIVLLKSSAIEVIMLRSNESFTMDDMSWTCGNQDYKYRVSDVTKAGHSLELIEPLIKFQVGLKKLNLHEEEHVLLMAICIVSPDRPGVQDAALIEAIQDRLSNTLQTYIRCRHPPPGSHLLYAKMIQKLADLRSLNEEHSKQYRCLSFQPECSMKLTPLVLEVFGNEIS

This assay has as its target human Vitamin D Receptor (VDR), VDR (gene 7421) (UniProt P11473). Description: ATG_VDR_TRANS: Attagene TRANS-FACTORIAL HepG2 Assay for human Vitamin D Receptor (VDR) (AID 2283022). The gist of the method:
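Fluorescence of labelled reporter cDNA fragments, resolved by capillary electrophoresis, gives mRNA induction after 24 h treatment of HepG2 cells carrying transfected Gal4-fusion reporter units. Activity is fitted in the positive direction with DMSO as baseline.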
Take `NS(=O)(=O)c1cc(C(=O)O)c(NCc2ccco2)cc1Cl`: the call was inactive.

Take `CCCCCCOc1ccc(O)cc1`: the compound was classed as inactive.

With `CC/C=C\CCOC(=O)C(C)C`, the compound was called inactive.

On to `NC(=O)c1cccnc1`, for which the result was inactive.

For the compound `COc1ccc2[nH]cc(CCNC(C)=O)c2c1`, the call was inactive.

As for `CCCCCCCCCO`, the call was inactive.

For `CCCCCCCC(=O)N(C)C`, the outcome was inactive.

As for `CC1=CC[C@@H](C(C)(C)O)CC1`, the compound was called inactive.

As for `Cc1cc(N)n(-c2ccccc2)n1`, the result was inactive.

On to `C=C1CC[C@H]2O[C@]2(C)CC[C@@H]2[C@@H]1CC2(C)C`, for which the compound was classed as inactive.

Consider `CCCCOCCOC(=O)c1ccccc1C(=O)OCCOCCCC`, for which the call was inactive.

Take `CCCCOC(=O)C(C)OC(=O)CCC` (stereo not given): the compound was classed as inactive.

As for `S=c1[nH][nH]c(=S)s1`, the compound was called inactive.

With `CC(=O)C1=C(C)[C@@H]2C[C@@]3(C1)[C@H](C)CC[C@H]3C2(C)C`, the compound was classed as inactive.

Turning to `C=COCC1CCC(COC=C)CC1` (stereo not given), the call was inactive.

Consider `CN(C)C(=O)Nc1ccccc1`, for which the result was inactive.

For `CC1=CC(O)CC(C)(C)C1` (stereo not given), the compound was classed as inactive.

As to `C=C(C)C(=O)OCCOCCOC(=O)C(=C)C`, the compound was called inactive.

In the case of `CCCc1ccc(N)cc1`, the compound was classed as inactive.

With `CC(=O)C1C(=O)C=C(C)OC1=O` (stereo not given), the call was inactive.

As for `CCCC1CCOC(C)S1` (stereo not given), the compound was called inactive.

Take `CC(C)CCOC(=O)CC(C)C`: the result was inactive.

For the compound `NNC(=O)OCc1ccccc1`, the outcome was inactive.

Take `CCCC[N+](C)(CCCC)CCCC`: the compound was classed as inactive.

Turning to `CN(C)CCC=C1c2ccccc2CCc2ccccc21`, the compound was called inactive.

As to `CCCCCCCCOC(C)=O`, the compound was classed as inactive.

Take `c1ccc(Cc2ccccc2)cc1`: the call was inactive.

Take `O=Cc1ccccc1O`: the compound was called inactive.

Regarding `CC(C)COC(=O)c1ccccc1O`, the call was inactive.

In the case of `CC1=C(C=O)C(C)(C)CCC1`, the compound was called inactive.
